IDE exosite inh = exo-site inhibitors of human IDE, primary screen, biochemical, fluorescence anisotropy, probe displacement; Insulin-degrading enzyme (Homo sapiens), P14735; z-score at 20 µM; 6.3% of 17,000 active; AID 1259349, 2017; purified IDE, FL-6b probe fluorescence polarization; stronger effect = lower value;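 active means z-score of -3 or lower, meaning strong loss of probe binding signal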;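 further: His-tagged human IDE residues 42-1019 made in E. coli with 30 nM FL-6b probe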
Starred values were filed as active, the others as inactive; ! = not active in a repeat. This excerpt belongs to a sample that is enriched for hits.

SMILES | IDE exosite inh
OC[C@@H]1[C@H](c2ccc(C#Cc3ccccc3)cc2)[C@H]2CN(Cc3cncnc3)CCCCN12 | -8.53*
C[C@@H](O)C#Cc1ccc([C@H]2[C@H]3CN(C(=O)c4ccc(F)cc4)CCCCN3[C@H]2CO)cc1 | 0.3
COc1ccc(C(=O)N2C[C@@H]3[C@H](c4ccccc42)[C@@H](CO)N3C(=O)NC(C)C)cc1 | 3.03
COc1cccc(-c2ccc([C@H]3[C@H]4CN(Cc5cncnc5)CCCCN4[C@H]3CO)cc2)c1 | -2.03
Cc1cccc(-c2ccc([C@@H]3[C@@H](CO)N4C(=O)CN(C(=O)NC5CCCCC5)C[C@@H]34)cc2)c1 | -16.6*
C[C@@H]1CN([C@H](C)CO)C(=O)c2cc(/C=C/c3ccccc3)cnc2O[C@H]1CN(C)S(=O)(=O)c1ccccc1F | -4.63*
CCCNC(=O)[C@@H]1[C@@H](CO)[C@@H]2Cn3c(ccc(C4=CCCCC4)c3=O)[C@@H]2N1Cc1ccccc1F | -0.305
CC(C)CC#Cc1ccc([C@@H]2[C@@H](CO)N3C(=O)CN(S(=O)(=O)c4cccc(F)c4)C[C@H]23)cc1 | -1.97
Cc1cccc(-c2ccc([C@@H]3[C@@H](CO)N4CCCCN(S(=O)(=O)c5ccccc5F)C[C@H]34)cc2)c1 | 0.502
CCCNC(=O)N1C[C@@H]2N[C@H](C1)C2c1ccc(-c2cccc(OC)c2)cc1 (some centres not stated) | -3.88*!
O=S(=O)(c1ccccc1F)N1CCCCN2[C@H](C1)[C@@H](c1ccc(-c3cncnc3)cc1)[C@@H]2CO | 3.77
Cc1ccccc1-c1ccc(C2[C@H]3CNC[C@@H]2N3C(=O)Nc2ccc(Cl)cc2)cc1 (some centres not stated) | -3.57*!
CN(C)C(=O)c1ccc(-c2ccc([C@H]3[C@@H](CO)N4C(=O)CN(C(=O)C5CCC5)C[C@@H]34)cc2)cc1 | 0.92
O=C(Nc1ccc2c(c1)OCO2)N1[C@@H]2CNC[C@H]1C2c1ccc(-c2cccnc2)cc1 (some centres not stated) | -2.11
O=C(Nc1ccccc1)N1CCCCN2[C@H](CO)[C@H](c3ccc(C#Cc4cccnc4)cc3)[C@@H]2C1 | -4.15*
C/C=C/c1ccc([C@H]2[C@H](CO)N3CCCCN(S(=O)(=O)c4cccc(C)c4)C[C@@H]23)cc1 | 2.03
C/C=C/c1ccc([C@H]2[C@@H](CO)N(C(C)=O)[C@@H]2CN(CC(C)C)C(=O)CC)cc1 | 3.25
NCC[C@H]1CC[C@H](NS(=O)(=O)c2ccc(Cl)cc2)[C@H](CO)O1 | 3.54
O=C(C[C@@H]1C[C@H]2c3cc(NS(=O)(=O)c4ccc(F)cc4)ccc3O[C@H]2[C@H](CO)O1)NCCN1CCCCC1 | 0.844
O=C(Nc1ccccc1)N1CCCCN2[C@H](CO)[C@@H](c3ccc(C#Cc4ccccc4)cc3)[C@H]2C1 | 3.2
COc1cccc(S(=O)(=O)N2C[C@@H](O)COC[C@H]3O[C@@H](CC(=O)NCCCN4CCOCC4)CC[C@@H]32)c1 | 0.409
COc1ccc(C#Cc2ccc([C@H]3[C@H](CO)N4CCCCN(Cc5ccccc5F)C[C@@H]34)cc2)cc1 | 3.73
O=C(c1ccccc1F)N1CC(=O)N2[C@@H](CO)[C@H](c3ccc(-c4cccnc4)cc3)[C@@H]2C1 | -1.55
CC(C)C#Cc1ccc([C@@H]2[C@H](CO)N3CCCCN(C(=O)Nc4ccccc4)C[C@@H]23)cc1 | 3.17
COc1cccc(NC(=O)N2[C@@H]3CNC[C@H]2C3c2ccc(-c3cccc(OC)c3)cc2)c1 (some centres not stated) | -7.29*!
SMILES | IDE exosite inh
CN1C(=O)c2cc(NS(C)(=O)=O)ccc2OC[C@@H]2O[C@H](CC(=O)NCc3ccccc3)CC[C@H]21 | -1.12
CCC(=O)N1CC(=O)N2[C@@H](CO)[C@H](c3ccc(-c4cccnc4)cc3)[C@@H]2C1 | 1.38
CS(=O)(=O)N1CCCCN2[C@H](CO)[C@H](c3ccc(C4=CCCC4)cc3)[C@@H]2C1 | 2.05
COc1ccc(NC(=O)N2CCCCN3[C@@H](CO)[C@@H](c4ccc(-c5ccccc5F)cc4)[C@@H]3C2)cc1 | -1.19
O=S(=O)(c1ccccc1F)N1CC[C@@H]2[C@H](CO)Nc3ccc(C4=CCCCC4)cc3[C@@H]21 | 1.89
O=C(c1cccnc1)N1CCCCN2[C@H](C1)[C@@H](c1ccc(C#Cc3cccnc3)cc1)[C@@H]2CO | 1.88
CC(=O)NC[C@H]1[C@H](c2ccccc2)[C@H](CO)N1C(=O)Cc1cccnc1 | 5.9
COc1ccc2c3c(n(C)c2c1)[C@H](CO)N(Cc1ccccc1F)CC31CCN(C(=O)C2CCOCC2)CC1 | -0.892
Cc1cccc(-c2ccc([C@H]3[C@@H](CO)N4CCCCN(S(=O)(=O)c5ccccc5C)C[C@H]34)cc2)c1 | -0.559
CCCNC(=O)N1[C@@H](C#N)[C@H](c2ccc(C3=CCCCC3)cc2)[C@@H]1CO | 1.82
COc1ccc(-c2ccc([C@H]3[C@@H](CO)N4C(=O)CN(C(=O)C5CCCC5)C[C@@H]34)cc2)cc1 | -2.51
Cc1ccccc1-c1ccc([C@@H]2[C@H](CO)N3C(=O)CN(C(=O)NC4CCCC4)C[C@@H]23)cc1 | -8.13*
COc1ccc(C#Cc2ccc3c(c2)[C@H]2[C@H](CCN2S(=O)(=O)c2ccccc2C)[C@@H](CO)N3C)cc1 | 1.22
O=C(Nc1ccccc1)N1CCCCN2[C@H](C1)[C@H](c1ccc(C#Cc3cccnc3)cc1)[C@@H]2CO | 2.2
Cc1cccc(-c2ccc([C@@H]3[C@H]4CN(S(=O)(=O)c5cn(C)cn5)CCCCN4[C@H]3CO)cc2)c1 | -6.09*
CS(=O)(=O)N1[C@@H](C#N)[C@H](c2ccc(-c3ccccc3F)cc2)[C@@H]1CO | -5.18*
COCC#Cc1ccc([C@H]2[C@@H](CO)N3CCCCN(Cc4cncnc4)C[C@@H]23)cc1 | 1.69
CC(C)(C)[S@](=O)N1Cc2cc(C(=O)NCC(F)(F)F)nc(-c3cccc(-c4cccc(F)c4)c3)c2[C@@H]1CCO | -0.591
O=C(C[C@H]1CC[C@H]2[C@@H](COC[C@@H](O)CN2C(=O)c2ccc3c(c2)OCO3)O1)NC1CCC1 | 0.0144
Cn1cnc(S(=O)(=O)N2CCCCN3[C@H](CO)[C@@H](c4ccc(-c5ccc(F)cc5)cc4)[C@H]3C2)c1 | 2.16
NCC[C@H]1CC[C@@H](NC(=O)Cc2ccncc2)[C@H](CO)O1 | 1.86
CN1CCN(C(=O)C[C@@H]2CC[C@@H]3[C@@H](COc4ccc(NC(=O)c5cccs5)cc4C(=O)N3C)O2)CC1 | -0.828
CN1C(=O)c2cc(NS(=O)(=O)c3cccc(F)c3)ccc2OC[C@H]2O[C@H](CC(=O)NCCN3CCCCC3)CC[C@@H]21 | -1.18
Cc1ccc(-c2ccc([C@@H]3[C@H](CO)N4CCCCN(Cc5cncnc5)C[C@@H]34)cc2)cc1 | 0.206
O=C(C[C@H]1CC[C@@H]2[C@H](COC[C@@H](O)CN2Cc2cc(F)cc(F)c2)O1)Nc1nccs1 | 0.715
SMILES | IDE exosite inh
CC(=O)N1[C@H](CN(C(=O)c2ccc(F)cc2)C(C)C)[C@H](c2ccccc2)[C@@H]1CO | 1.55
CS(=O)(=O)N1CCCCN2[C@H](CO)[C@@H](c3ccc(C4=CCCC4)cc3)[C@H]2C1 | 5.12
CN(C)CC(=O)N1[C@@H](C#N)[C@@H](c2ccc(C#CC3CCCC3)cc2)[C@@H]1CO | 0.87
CC(C)NC(=O)N1CCCCN2[C@H](C1)[C@@H](c1ccc(C#Cc3ccccc3F)cc1)[C@@H]2CO | -5.23*
O=C(CN1CCOCC1)N1CCCCN2[C@H](CO)[C@@H](c3ccc(/C=C/c4ccccc4)cc3)[C@H]2C1 | -9.26*
COc1cccc(-c2ccc([C@@H]3[C@@H](CO)N4C(=O)CN(C(=O)C5CCC5)C[C@H]34)cc2)c1 | -4.34*
N#C[C@H]1[C@H](c2ccc(-c3ccccc3F)cc2)[C@H](CO)N1C(=O)C1CC1 | -2.39

Bioassay records from PubChem.
